Our source for the growth values is PubChem BioAssay (NCI).

Some test systems named below: HCT-15 colon; HT29 colon; SNB-75 CNS; SNB-19 CNS; U251 CNS; PC-3 prostate; SK-MEL-5 melanoma; UACC-62 melanoma; LOX IMVI melanoma; SK-MEL-28 melanoma; SK-MEL-2 melanoma; EKVX NSCLC; SN12C renal; UO-31 renal; TK-10 renal; ACHN renal; CAKI-1 renal; A498 renal; CCRF-CEM leukemia; MOLT-4 leukemia.
What all share (test): NCI-60 one-dose screen, 48 h (100 = growth as untreated, 0 = no growth, -100 = all killed)
Common to all, as to settings: 10 µM unless noted

This is part of a sample that, as a whole, favours compounds with a hit. Of some 83,000 tested, about 20% had one in any assay.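 Negative percent growth values reflect cell death: -40 means 40% of the cells present at the start died, and -100 means all died.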 Unmarked numbers belong to inactive results. Calls of active or inactive are those of the source. Rule for the calls: active = growth percent below 10; inactive = the rest.

On to `NC(=O)c1cccc(-n2ccc3cc(NC(=O)c4ccc(N5CCOCC5)c(C(F)(F)F)c4)ccc32)n1`, for which the growth in the test with HCT-15 colon was 33.8%; in the test on HT29 colon, 14.3%; in the test with SNB-75 CNS, 52.8%; in the test on SNB-19 CNS, 70.7%; in the test on U251 CNS, 44.1%; in the test on PC-3 prostate, 34.5%. Also, the growth is 49.7% with SK-MEL-5 melanoma; 50.9% with UACC-62 melanoma; 64.4% in the test with LOX IMVI melanoma; 64.7% in the test with SK-MEL-28 melanoma; 71% in the test on SK-MEL-2 melanoma; 47.8% in the test with EKVX NSCLC. For the same molecule, the growth was 73.5% in the test with SN12C renal; 36.5% in the test with UO-31 renal; 86.9% with TK-10 renal; 46.6% with ACHN renal; 39.7% in the test on CAKI-1 renal; 15.7% in the test on A498 renal. In addition, the growth is 34.4% with CCRF-CEM leukemia and 52.5% in the test on MOLT-4 leukemia.

On to `COc1cc(/C=C/C(=O)c2ccc(F)cc2)ccc1OCCCCOc1ccc(/C=C/C(=O)c2c(C)nc3ccccc3c2C)cc1OC`, for which the growth in the test on HCT-15 colon was 96.5%; with HT29 colon, 100%; in the test on SNB-75 CNS, 97.1%; with SNB-19 CNS, 110%; in the test with U251 CNS it was 83.3%; in the test on PC-3 prostate, 93.2%. In addition, the growth with SK-MEL-5 melanoma is 62.4%; with UACC-62 melanoma it was 73.1%; in the test on LOX IMVI melanoma, 90.2%; in the test with SK-MEL-28 melanoma it was 122%; with SK-MEL-2 melanoma it was 50.5%; in the test on EKVX NSCLC, 133%. Moreover, the growth with SN12C renal is 115%; in the test with UO-31 renal it was 86.8%; in the test with TK-10 renal, 114%; in the test with ACHN renal, 95.8%; in the test on CAKI-1 renal it was 80.6%; in the test on A498 renal it was 113%. Also, the growth in the test on CCRF-CEM leukemia was 80.5%; in the test with MOLT-4 leukemia it was 67%.

As for `CCOC(=O)[C@@H]1CSC(CC)=C(C(=O)O)N1`, the growth is 104% with HCT-15 colon; 111% in the test with HT29 colon; 115% in the test on SNB-75 CNS; 100% in the test on SNB-19 CNS; 94.6% with U251 CNS; -9.62% (active) in the test on PC-3 prostate. Also, the growth with SK-MEL-5 melanoma was 103%; in the test on UACC-62 melanoma, 94.4%; in the test on LOX IMVI melanoma, 104%; in the test with SK-MEL-28 melanoma, 101%; in the test with SK-MEL-2 melanoma, 111%; in the test with EKVX NSCLC, 105%. For the same molecule, the growth with SN12C renal was 98.4%; in the test on UO-31 renal, 85.1%; with TK-10 renal, 110%; with ACHN renal, 97.6%; in the test with CAKI-1 renal it was 97.1%; with A498 renal, 108%. Moreover, the growth with CCRF-CEM leukemia was -12.6% (active); with MOLT-4 leukemia, -5.82% (active).

For `COc1cc2c(c(OC)c1OC)CCC(c1cccc(NC(=O)c3ccc(Br)cc3)c1)O2` (stereo not given), the growth is 85.2% with HCT-15 colon; 77.4% in the test on HT29 colon; 86% in the test with SNB-75 CNS; 86% in the test with SNB-19 CNS; 90% in the test with U251 CNS; 60.5% in the test on PC-3 prostate. Moreover, the growth was 71.4% with SK-MEL-5 melanoma; 60.6% in the test with UACC-62 melanoma; 90.4% in the test on LOX IMVI melanoma; 89.7% in the test on SK-MEL-28 melanoma; 87.4% in the test on SK-MEL-2 melanoma; 77.2% in the test on EKVX NSCLC. Besides, the growth in the test with SN12C renal was 85.7%; in the test on UO-31 renal, 66.6%; in the test on TK-10 renal, 89.9%; in the test with ACHN renal, 91.2%; in the test on CAKI-1 renal, 90.3%; in the test with A498 renal, 69.3%. Further, the growth is 67% with CCRF-CEM leukemia and 41.1% in the test with MOLT-4 leukemia.

On to `Cc1cc(N2CCN(CCNc3ccnc4cc(Cl)ccc34)CC2)nc(N2CCOCC2)n1`, for which the growth with HCT-15 colon was 27.4%; with HT29 colon, 20.7%; with SNB-75 CNS, 88.3%; with SNB-19 CNS, 89.9%; with U251 CNS, 64.5%; in the test with PC-3 prostate, 65.1%. Moreover, the growth in the test on SK-MEL-5 melanoma was 25.4%; in the test with UACC-62 melanoma, 60.2%; in the test with LOX IMVI melanoma, 13.7%; with SK-MEL-28 melanoma it was 77.5%; with SK-MEL-2 melanoma, 83.8%; with EKVX NSCLC it was 65.4%. Moreover, the growth with SN12C renal was 73%; in the test on UO-31 renal it was 43.7%; in the test with TK-10 renal, 84.9%; in the test on ACHN renal it was 77.3%; in the test with CAKI-1 renal, 57.9%; in the test on A498 renal, 45.2%. Also, the values for the growth in the test on CCRF-CEM leukemia and in the test on MOLT-4 leukemia were 75.5% and 47.6%, respectively.

Take `O=C(Nc1ccc(Oc2cccc(F)c2)c(Cl)c1)c1cccnc1`: the growth is 29.9% with HCT-15 colon; 12.7% with HT29 colon; 7.85% (active) in the test with SNB-75 CNS; 42.6% with SNB-19 CNS; 32.5% with U251 CNS; 24.6% with PC-3 prostate. The growth was -24% (active) in the test on SK-MEL-5 melanoma; 31.2% with UACC-62 melanoma; 52.8% in the test with LOX IMVI melanoma; 54% in the test on SK-MEL-28 melanoma; 36.5% in the test on SK-MEL-2 melanoma; 49.6% in the test on EKVX NSCLC. Moreover, the growth in the test with SN12C renal was 36.4%; in the test with UO-31 renal, 39.7%; in the test with TK-10 renal, 59.9%; in the test on ACHN renal, 35.2%; in the test on CAKI-1 renal, 32.5%; in the test on A498 renal it was 4.16% (active). Moreover, the growth was 24% with CCRF-CEM leukemia and 40.2% with MOLT-4 leukemia.

As for `Cc1cc(C(=O)O)c(C)n1-c1cccc(C(=O)O)c1`, the growth was 9.52% (active) with HCT-15 colon; 28.4% with HT29 colon; 121% with SNB-75 CNS; 87% in the test with SNB-19 CNS; 64.2% in the test with U251 CNS; 98.4% with PC-3 prostate. Besides, the growth in the test on SK-MEL-5 melanoma was 95.8%; in the test with UACC-62 melanoma, 85.1%; in the test with LOX IMVI melanoma it was 65%; in the test on SK-MEL-28 melanoma it was 102%; in the test on SK-MEL-2 melanoma, 18.8%; in the test on EKVX NSCLC, 98.5%. Besides, the growth was 83.7% with SN12C renal; 85.5% in the test on UO-31 renal; 95.8% with TK-10 renal; -8.94% (active) with ACHN renal; 13.8% with CAKI-1 renal; 93% in the test with A498 renal. For the same molecule, the growth was 108% with CCRF-CEM leukemia and 62.9% in the test on MOLT-4 leukemia.
